The text below walks through data of PubChem BioAssay AID504766 (The Scripps Research Institute Molecular Screening Center, 2011).

SMILES strings stand for the structures. Hit rate of the full screen: of about 340,000 compounds, about 3,400 (1%) were called active.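 Rule for the calls: active = inhibition above the mean over all tested compounds plus 3 SD (cut at about 4.2% in these data); inactive = the rest.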 The entries come from a sample that favours actives as a whole.

Sequence of Nuclear receptor subfamily 0 group B member 1 (Homo sapiens) (P51843 207-470 limits assumed): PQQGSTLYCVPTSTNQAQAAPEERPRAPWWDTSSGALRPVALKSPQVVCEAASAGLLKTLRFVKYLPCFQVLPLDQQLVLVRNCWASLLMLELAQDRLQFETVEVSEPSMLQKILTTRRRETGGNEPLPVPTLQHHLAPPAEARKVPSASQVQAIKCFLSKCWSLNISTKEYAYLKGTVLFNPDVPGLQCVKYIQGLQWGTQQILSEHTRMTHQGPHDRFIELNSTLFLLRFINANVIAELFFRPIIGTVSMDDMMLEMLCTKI

The experiment addresses Nuclear receptor subfamily 0 group B member 1 (Homo sapiens) (UniProt P51843). As to the kind of experiment: relief of DAX1 transcriptional repression – cell-based, HEK293, Gal4-DAX1, luciferase luminescence, primary screen (AID 504766).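 Note: 0% = DAX1-transfected cells with DMSO and 100% = empty-vector control cells with DMSO; inhibition shows as a rise in luminescence from relieved DAX1 repression.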 Particulars: HEK293 Gal4-DAX1 luciferase reporter, at 6.75 µM, stronger effect = higher value. For orientation: Reporter assays use an easily measured gene product as a stand-in for the process of interest.
As a reminder, the inhibition is the change of the read-out against control, counted positive when it falls. Regarding `C[C@@H]1CN([C@H](C)CO)C(=O)c2cc(Br)cnc2O[C@@H]1CN(C)Cc1cncnc1`, the inhibition is 0% (inactive). In the case of `COc1ccc(Cn2c(=S)[nH]c3cc(C(=O)N4CCCCC4)ccc3c2=O)cc1`, the inhibition was -0.61% (inactive). For `Nc1nnc(SCC(=O)Nc2ccc3nc(SCC(=O)Nc4ccccc4)sc3c2)s1` the value was -3.13% (inactive); for `COC(=O)c1sc(SC)c(S(=O)(=O)C(C)C)c1N/N=C(\C#N)S(=O)(=O)c1ccccn1`, 4.53% (active); for `CC1(C)CC(=O)C=C(c2ccc(COC(=O)c3cc(F)cc(F)c3)cc2)C1=O`, -0.88% (inactive). With `COc1ccc(NC(=O)CN2C(=O)CSC2=O)cc1`, the inhibition was 4.34% (active). For `CCn1c(SCC(=O)N2CCCC2=O)nc2ccccc21`, the inhibition was 1.3% (inactive).

As to `O=C(Nc1ncccc1O)c1ccc(C(=O)c2ccccc2)cc1`, the inhibition is 10.6% (active). For `O=C(O)c1ccccc1Cc1ccc(F)c2ccccc12` the value was 1.12% (inactive); for `CCCn1c(N)c(C(=O)CSc2nnc(Cc3cccs3)n2C2CC2)c(=O)[nH]c1=O`, 0.35% (inactive); for `CC(=O)c1cccc(NC(=O)C2COc3ccccc3O2)c1` (stereo not drawn), 2.01% (inactive). `CC(=O)c1ccccc1NC(=O)COC(=O)C1COc2ccccc2O1` (stereo not drawn): the inhibition is 0.71% (inactive).

As to `CC(C)N=C1CCCC1C(=S)SSC(=S)C1CCCC1=NC(C)C` (stereo not drawn), the inhibition was -3.43% (inactive). For the compound `Cn1c(SCC(=O)Nc2cccc(NC(=O)c3cccs3)c2)nnc1-c1ccncc1`, the inhibition was -0.64% (inactive). On to `Cc1ccc(C=O)c([B-](F)(F)F)c1`, for which the inhibition was -0.38% (inactive). For the compound `Cc1nc(-c2ccc(Cl)cc2)sc1C(=O)CBr`, the inhibition is -0.83% (inactive). `COC(=O)c1c(NC(=O)CN(c2ccc(C)c(C)c2)S(C)(=O)=O)sc2c1CCCC2`: the inhibition was 0.52% (inactive). For `O=C(CN1CCN(C(=O)c2ccco2)CC1)Nc1ccc(Cl)c(C(F)(F)F)c1` the value was -0.99% (inactive); for `Cc1cc(OCC(=O)Nc2nccs2)c2c(C)c(C)c(=O)oc2c1`, 0.98% (inactive); for `Brc1ccc(C2CC(c3ccccc3)=Nc3ccccc3N2)cc1` (stereo not drawn), 4.28% (active). As for `COc1ccc(CN2C(=O)C(CC(=O)NCc3cccc4ccccc34)CC(C(=O)N3CCOCC3)=C2C)cc1` (stereo not drawn), the inhibition was 0.04% (inactive). For `N#C/C=C1\Sc2ccccc2C(=O)N1CC(=O)N1CCN(S(=O)(=O)c2ccccc2)CC1` the value was 4.84% (active). In the case of `C=CCOc1ccccc1NC(=O)CN1C(=O)CNC1=O`, the inhibition is 4.47% (active).

As to `O=C(Nc1ccccc1N1CCOCC1)c1csc2c1CCCC2`, the inhibition is -0.73% (inactive).

As for `O=C(CCc1ccc(S(=O)(=O)N2CCOCC2)cc1)NN=C1CCCCCCC1`, the inhibition is 0% (inactive). `COC(=O)c1ccccc1N=NNc1ccc([N+](=O)[O-])cc1`: the inhibition was 2.03% (inactive). For `CNS(=O)(=O)c1ccc(NC(=O)C2CC(=O)N(c3ccc(Cl)cc3)C2)cc1` (stereo not drawn) the value was 4.35% (active). In the case of `O=C(Nc1cccc([N+](=O)[O-])c1)c1ccc2c(c1)OCO2`, the inhibition was 0.29% (inactive). For `COc1ccc(OC)c(-n2c(-c3ccn[nH]3)n[nH]c2=S)c1` the value was 4.83% (active); for `O=C(C1CCC1)N1CCN(c2ccccc2)CC1`, 0.59% (inactive); for `COCCCn1c(=O)/c(=C/c2ccccc2OC(C)C)s/c1=C(\C#N)C(=O)Nc1ccc(C(=O)O)cc1`, 1.28% (inactive).

For the compound `O=[N+]([O-])c1ccc2oc(-c3cccc(O)c3)nc2c1`, the inhibition is 0.69% (inactive).

On to `COc1ccc([C@H]2N[C@]3(CCCN(Cc4ccco4)C3=O)[C@H]3C(=O)N(C)C(=O)[C@@H]23)cc1`, for which the inhibition is 0.93% (inactive). For `Cc1cccc(C)c1NC(=O)CNC(=O)c1ccc(N2CCOCC2)c([N+](=O)[O-])c1` the value was 0.52% (inactive); for `CC1C(=O)N(Cc2cn(Cc3ccco3)nn2)CCS(=O)(=O)N1Cc1ccc(-c2cccc(CO)c2)cc1` (stereo not drawn), 0.37% (inactive). With `Cn1c2c(c(=O)n(C)c1=O)C(c1cccc(F)c1)C(C#N)=C(N)O2` (stereo not drawn) the figure was 5.95% (active).

For the compound `O=C(NNC(=O)c1ccc2ccccc2c1)c1ccc(Cl)cc1`, the inhibition was -1.29% (inactive). For the compound `C[C@@H]1CN([C@@H](C)CO)S(=O)(=O)c2ccc(-c3ccc(C(=O)N(C)C)cc3)cc2O[C@@H]1CN(C)Cc1ccccc1C(=O)O`, the inhibition is 3.37% (inactive). With `O=C1CC(c2ccccc2)CC(O)=C1C=NCCN1CCOCC1` (stereo not drawn) the figure was -0.18% (inactive); with `CN(Cc1ccccc1)C(=O)c1ccc(COc2ccccc2)cc1`, 0.19% (inactive); with `Cc1cc(Nc2ccc(Br)cc2)nc2ccccc12`, 5.55% (active). For `CCCCN1C(=O)C(CC(=O)NC(c2ccccc2)c2ccccc2)CC(C(=O)N2CCOCC2)=C1C` (stereo not drawn) the value was 0.88% (inactive); for `COCCNc1ccc(-c2n[nH]c(=O)c3ccccc23)cc1[N+](=O)[O-]`, -1.07% (inactive).

Consider `CCCCN1C(=O)C(CC(=O)NCc2cccs2)CC(C(=O)N2CCOCC2)=C1C` (stereo not drawn), for which the inhibition is 1.03% (inactive). As for `O=S(=O)(Nc1ccc(-n2cnnn2)cc1)c1ccc(Cl)cc1`, the inhibition is 0.55% (inactive). On to `O[C@H]1C[C@H](c2ccc(Cl)cc2)N(Cc2cccs2)C[C@@H]1n1cc(C2CC2)nn1`, for which the inhibition was 0.67% (inactive). For the compound `CCCOC(=O)c1[nH]c2c(c1C)C(=O)CC(c1cccs1)C2` (stereo not drawn), the inhibition is 1.32% (inactive). For `CSc1ncnc2c1ncn2CCCNCC1CCCCC1`, the inhibition is -0.19% (inactive).

For the compound `CCNc1nc(-c2cc3ccccc3o2)cs1`, the inhibition is 4.56% (active).

Turning to `O[C@@H]1C[C@H](c2ccccc2)N(Cc2cccs2)C[C@H]1n1cc(C2CC2)nn1`, the inhibition is 1.9% (inactive). For `CC(C)(C)NC(=O)c1cc(NC(=O)c2ccco2)cc(NC(=O)c2ccco2)c1` the value was -1.82% (inactive); for `CSc1ncccc1C(=O)N1CCCC(Nc2ccc(F)c(F)c2)C1` (stereo not drawn), -0.54% (inactive); for `Cc1nc(-c2nnc(SCC(=O)Nc3cc(C(F)(F)F)cc(C(F)(F)F)c3)n2C)cs1`, 6.44% (active). With `C#Cc1cc(N2CCN(C(=O)c3ccoc3)CC2)n2nc(-c3cccc(Cl)c3)cc2n1`, the inhibition is -0.19% (inactive). For `CCOC(=O)N1CCN(Cc2nc(Cc3cccc(C(F)(F)F)c3)no2)CC1` the value was 4.88% (active); for `CCOC(=O)C1CCN(C(=O)c2ccc3c(=O)n4nc(Nc5ccccc5CC)sc4nc3c2)CC1`, -2.28% (inactive); for `Cc1ccc([C@H]2N[C@]3(CCCN(CC4CCCCC4)C3=O)[C@H]3C(=O)N(Cc4ccccc4)C(=O)[C@@H]23)cc1`, -0.61% (inactive). Take `CC1=C(C(=O)N(C)C)CC(CC(=O)NCCc2ccccn2)C(=O)N1CCC1=CCCCC1` (stereo not drawn): the inhibition was 1.44% (inactive).
